The values that follow come from PubChem BioAssay (NCATS).

SMILES strings stand for the structures. Results filed as inconclusive are left out. Activity calls are given as the source filed them. Calls come from the whole dose curve; as a rule, active = well fitted inhibition curve with a large enough effect; inconclusive = small, poorly fitted or top-dose-only effect; inactive = flat fitted curve, though single readings scatter.

One assay has as its system Zika virus NS2B-NS3 protease. Kind of assay: Primary screen GU AMC qHTS for Zika virus inhibitors (AID 1347154).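 Note: 0% = no-inhibitor control and -100% = no-enzyme control; nearly all actives have a fitted effect of over 70% in size.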 To be noted: Zika NS2B-NS3 unlinked protease, AMC fluorogenic substrate; series mostly up to 54.1 µM; activity change, negative = inhibition: at the top concentration. An outline of the steps: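 Unlinked Zika NS2B hydrophilic domain/NS3 protease domain noncovalent complex (25 nM final) in 10 mM Tris-HCl pH 8.0, 0.01% Tween 20, with AMC peptide substrate. Fluorescence (ex 340, em 450 nm) change over 15 min, room temperature; percent inhibition fitted to 4-parameter Hill equation.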
On the technique in general: qHTS replaces the single test concentration by a dilution series.
With `Cc1ccc(/C(=C\CN2CCCC2)c2ccccn2)cc1`, the “activity change, negative = inhibition” value is -1.28% (inactive).

Turning to `OCCN1CCN(CC/C=C2/c3ccccc3Sc3ccc(C(F)(F)F)cc32)CC1`, the “activity change, negative = inhibition” value was -3.25% (inactive).

For `CCC(=O)c1ccc2c(c1)N(CCCN(C)C)c1ccccc1S2`, the “activity change, negative = inhibition” value was -2.78% (inactive).

Take `CN(C)CC[C@@H](c1ccc(Br)cc1)c1ccccn1`: the “activity change, negative = inhibition” value was -4.68% (inactive).

As to `Cc1nc2sccn2c(=O)c1CCN1CCC(=C(c2ccc(F)cc2)c2ccc(F)cc2)CC1`, the “activity change, negative = inhibition” value is -5.92% (inactive).

In the case of `Nc1c2c(nc3ccccc13)CCCC2O` (configuration not stated), the “activity change, negative = inhibition” value was -4.54% (inactive).

In the case of `CN(C)CC/C=C1\c2ccccc2COc2ccccc21`, the outcome was inactive.

As to `COc1ccc(CCN(C)CCCC(C#N)(c2cc(OC)c(OC)c(OC)c2)C(C)C)cc1OC` (configuration not stated), the call was inactive.

`Cc1ccc(Cl)c(Nc2ccccc2C(=O)O)c1Cl`: the “activity change, negative = inhibition” value is -10.1% (inactive).

Turning to `CC1=NS(=O)(=O)c2cc(Cl)ccc2N1`, the call was inactive.

For `CCN1CCC[C@H]1CNC(=O)c1c(O)c(Cl)cc(Cl)c1OC`, the result was inactive.

With `O=C(O)CCCCCCCC(=O)O`, the “activity change, negative = inhibition” value was 6.04% (inactive).

In the case of `CO[C@@]1(NC(=O)CSCC#N)C(=O)N2C(C(=O)O)=C(CSc3nnnn3C)CS[C@@H]21`, the “activity change, negative = inhibition” value was -1.66% (inactive).

As to `CCOC(=O)C1=C(C)NC(C)=C(C(=O)OC)C1c1cccc([N+](=O)[O-])c1` (configuration not stated), the call was inactive.

Take `NC/C=C/C(=O)O`: the compound was called inactive.

For `CCCN(CCC)C(=O)C(CCC(=O)O)NC(=O)c1ccccc1` (configuration not stated), the “activity change, negative = inhibition” value is -2.72% (inactive).

As for `Cc1nc2c([nH]1)c(=O)n(C)c(=O)n2Cc1ccco1`, the “activity change, negative = inhibition” value is -3.93% (inactive).

On to `C[C@@H](O)[C@H]1C(=O)N2C(C(=O)O)=C(SCCN=CN)C[C@H]12`, for which the “activity change, negative = inhibition” value was -4.91% (inactive).

As to `NC(Cc1ccc(Cl)cc1)C(=O)O` (configuration not stated), the activity change, negative = inhibition is -1.34% [at 0.59 µM] (inactive).

In the case of `C[C@]12CCC(=O)C=C1CC[C@@H]1[C@@H]2CC[C@@]2(C)[C@H]1CC[C@]2(O)C(=O)CO`, the “activity change, negative = inhibition” value was -2.47% (inactive).

For the compound `CCN(Cc1ccncc1)C(=O)C(CO)c1ccccc1` (configuration not stated), the “activity change, negative = inhibition” value is 3.46% (inactive).

For the compound `CN(C)CCCN1c2ccccc2Sc2ccccc21`, the “activity change, negative = inhibition” value was 1.55% (inactive).

Take `CN=C(NC#N)NCCSCc1nc[nH]c1C`: the call was inactive.

Take `Nc1ncn([C@@H]2O[C@H](CO)[C@@H](O)[C@H]2O)c(=O)n1`: the “activity change, negative = inhibition” value was 0.884% (inactive).

Take `CC(=O)[C@@]1(O)CC[C@H]2[C@@H]3CCC4=CC(=O)CC[C@]4(C)[C@H]3CC[C@@]21C`: the “activity change, negative = inhibition” value was 2.49% (inactive).

For `COCCc1ccc(OCC(O)CNC(C)C)cc1` (configuration not stated), the “activity change, negative = inhibition” value is -0.181% (inactive).

`CN(C)CCOC(=O)COc1ccc(Cl)cc1`: the “activity change, negative = inhibition” value was 0.392% (inactive).

Regarding `NC(=O)c1ncn([C@@H]2O[C@H](CO)[C@@H](O)[C@H]2O)c1O`, the “activity change, negative = inhibition” value is -5.45% (inactive).

As to `CCCCCN(CCCCC)C(=O)C(CCC(=O)O)NC(=O)c1ccc(Cl)c(Cl)c1` (configuration not stated), the “activity change, negative = inhibition” value was -17.7% (inactive).

As for `CC(=O)OCC1=C(C(=O)O)N2C(=O)[C@@H](NC(=O)Cc3cccs3)[C@H]2SC1`, the “activity change, negative = inhibition” value was -2.62% (inactive).

In the case of `COC(=O)[C@H]1[C@H]2C[C@@H]3c4[nH]c5cc(OC)ccc5c4CCN3C[C@H]2C[C@@H](OC(=O)c2cc(OC)c(OC)c(OC)c2)[C@@H]1OC`, the “activity change, negative = inhibition” value is -9.54% (inactive).

A further assay deals with Lysine-specific demethylase 5B (Homo sapiens) (UniProt Q9UGL1). The assay is described as follows: Optimization screen for KDM5B Histone Demethylases FDH coupled qHTS against the LOPAC library (AID 1347166). Note: 0% is about no effect. The conditions noted are these: KDM5B demethylation, FDH-coupled NADH fluorescence (FDH is formaldehyde dehydrogenase); series mostly up to 57.5 µM; activity, negative = inhibition: at the top concentration. In a few lines: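 KDM5BDeltaAP (200nM final) in 50mM HEPES pH 7.5, 0.01% Tween-20 was preincubated with compound for 10 min at room temperature. A substrate mix of 12.5uM H3K4Me3, 25uM a-ketoglutarate, ascorbate, Fe2+, NAD+ and formaldehyde dehydrogenase was then added. NADH fluorescence (340/450 nm) was read initially and after 30 min.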
Lysine-specific demethylase 5B (Homo sapiens), sequence (Q9UGL1 whole entry, looked up): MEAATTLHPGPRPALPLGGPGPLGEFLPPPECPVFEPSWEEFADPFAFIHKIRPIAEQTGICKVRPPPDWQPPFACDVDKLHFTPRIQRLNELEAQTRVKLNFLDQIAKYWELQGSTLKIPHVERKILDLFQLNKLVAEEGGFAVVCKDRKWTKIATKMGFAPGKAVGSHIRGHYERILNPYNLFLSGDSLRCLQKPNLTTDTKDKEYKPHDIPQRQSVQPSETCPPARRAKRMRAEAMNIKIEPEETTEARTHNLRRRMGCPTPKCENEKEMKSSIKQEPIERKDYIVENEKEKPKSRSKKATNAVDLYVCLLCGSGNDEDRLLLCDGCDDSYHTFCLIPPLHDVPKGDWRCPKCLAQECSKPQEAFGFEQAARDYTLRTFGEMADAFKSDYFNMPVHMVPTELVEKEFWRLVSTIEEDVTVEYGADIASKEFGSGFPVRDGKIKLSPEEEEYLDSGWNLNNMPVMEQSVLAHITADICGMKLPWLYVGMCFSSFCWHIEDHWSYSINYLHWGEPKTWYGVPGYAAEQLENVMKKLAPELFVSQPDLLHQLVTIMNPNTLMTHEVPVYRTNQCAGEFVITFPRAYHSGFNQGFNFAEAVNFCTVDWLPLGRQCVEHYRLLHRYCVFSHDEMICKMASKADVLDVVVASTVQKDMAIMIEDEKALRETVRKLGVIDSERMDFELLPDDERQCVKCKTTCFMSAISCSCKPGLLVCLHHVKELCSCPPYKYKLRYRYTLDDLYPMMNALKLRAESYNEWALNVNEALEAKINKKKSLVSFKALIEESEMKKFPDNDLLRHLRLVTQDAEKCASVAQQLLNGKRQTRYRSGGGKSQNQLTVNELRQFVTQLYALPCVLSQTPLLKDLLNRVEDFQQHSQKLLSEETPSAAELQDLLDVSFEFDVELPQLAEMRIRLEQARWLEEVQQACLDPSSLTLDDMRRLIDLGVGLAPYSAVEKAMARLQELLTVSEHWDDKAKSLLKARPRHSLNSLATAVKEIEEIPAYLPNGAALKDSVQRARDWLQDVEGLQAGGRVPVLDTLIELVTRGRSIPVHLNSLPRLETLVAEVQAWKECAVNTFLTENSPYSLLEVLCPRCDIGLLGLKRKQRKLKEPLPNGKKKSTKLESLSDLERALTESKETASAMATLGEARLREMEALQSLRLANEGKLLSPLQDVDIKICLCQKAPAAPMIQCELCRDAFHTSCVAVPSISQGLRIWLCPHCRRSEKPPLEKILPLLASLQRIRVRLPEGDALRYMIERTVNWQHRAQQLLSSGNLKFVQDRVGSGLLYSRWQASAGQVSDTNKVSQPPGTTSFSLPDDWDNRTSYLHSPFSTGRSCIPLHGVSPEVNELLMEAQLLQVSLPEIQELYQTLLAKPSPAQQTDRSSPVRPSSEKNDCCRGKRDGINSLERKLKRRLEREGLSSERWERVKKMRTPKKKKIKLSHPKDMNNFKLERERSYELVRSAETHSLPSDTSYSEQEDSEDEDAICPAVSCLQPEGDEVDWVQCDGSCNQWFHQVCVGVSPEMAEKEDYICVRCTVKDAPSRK
With `Cc1ccc(/C(=C\CN2CCCC2)c2ccccn2)cc1`, the “activity, negative = inhibition” value was 3.25% (inactive).

With `CCC(=O)c1ccc2c(c1)N(CCCN(C)C)c1ccccc1S2`, the “activity, negative = inhibition” value is -3.43% (inactive).

`CN(C)CC[C@@H](c1ccc(Br)cc1)c1ccccn1`: the “activity, negative = inhibition” value is -4.73% (inactive).

`Nc1c2c(nc3ccccc13)CCCC2O` (configuration not stated): the “activity, negative = inhibition” value was -23.6% (inactive).

On to `CN(C)CC/C=C1\c2ccccc2COc2ccccc21`, for which the “activity, negative = inhibition” value was 1.12% (inactive).

`COc1ccc(CCN(C)CCCC(C#N)(c2cc(OC)c(OC)c(OC)c2)C(C)C)cc1OC` (configuration not stated): the “activity, negative = inhibition” value is -2.06% (inactive).

For the compound `CC1=NS(=O)(=O)c2cc(Cl)ccc2N1`, the “activity, negative = inhibition” value was -6.08% (inactive).

Take `O=C(O)CCCCCCCC(=O)O`: the “activity, negative = inhibition” value is -5.33% (inactive).

For the compound `CO[C@@]1(NC(=O)CSCC#N)C(=O)N2C(C(=O)O)=C(CSc3nnnn3C)CS[C@@H]21`, the “activity, negative = inhibition” value is -8.33% (inactive).

Regarding `CCOC(=O)C1=C(C)NC(C)=C(C(=O)OC)C1c1cccc([N+](=O)[O-])c1` (configuration not stated), the “activity, negative = inhibition” value was -23.1% (inactive).

As to `NC/C=C/C(=O)O`, the “activity, negative = inhibition” value was -4.32% (inactive).

For the compound `CCCN(CCC)C(=O)C(CCC(=O)O)NC(=O)c1ccccc1` (configuration not stated), the “activity, negative = inhibition” value is -2.54% (inactive).

Turning to `Cc1nc2c([nH]1)c(=O)n(C)c(=O)n2Cc1ccco1`, the “activity, negative = inhibition” value is -3.79% (inactive).

For the compound `NC(Cc1ccc(Cl)cc1)C(=O)O` (configuration not stated), the “activity, negative = inhibition” value was -6.24% (inactive).

On to `C[C@]12CCC(=O)C=C1CC[C@@H]1[C@@H]2CC[C@@]2(C)[C@H]1CC[C@]2(O)C(=O)CO`, for which the “activity, negative = inhibition” value was 2.19% (inactive).

With `CCN(Cc1ccncc1)C(=O)C(CO)c1ccccc1` (configuration not stated), the “activity, negative = inhibition” value was -2.49% (inactive).

For `CN(C)CCCN1c2ccccc2Sc2ccccc21`, the “activity, negative = inhibition” value was -15.9% (inactive).

With `COC(=O)C1=C(C)NC(C)=C(C(=O)OC(C)(C)CN(C)CCC(c2ccccc2)c2ccccc2)C1c1cccc([N+](=O)[O-])c1` (configuration not stated), the “activity, negative = inhibition” value was -22.5% (inactive).

As for `CN=C(NC#N)NCCSCc1nc[nH]c1C`, the “activity, negative = inhibition” value was -8.2% (inactive).

With `Nc1ncn([C@@H]2O[C@H](CO)[C@@H](O)[C@H]2O)c(=O)n1`, the “activity, negative = inhibition” value is -3.09% (inactive).

Consider `CC(=O)[C@@]1(O)CC[C@H]2[C@@H]3CCC4=CC(=O)CC[C@]4(C)[C@H]3CC[C@@]21C`, for which the “activity, negative = inhibition” value was -3.99% (inactive).

In the case of `COCCc1ccc(OCC(O)CNC(C)C)cc1` (configuration not stated), the “activity, negative = inhibition” value was -6.96% (inactive).

`CN(C)CCOC(=O)COc1ccc(Cl)cc1`: the “activity, negative = inhibition” value is 3.84% (inactive).

In the case of `NC(=O)c1ncn([C@@H]2O[C@H](CO)[C@@H](O)[C@H]2O)c1O`, the “activity, negative = inhibition” value was 1.74% (inactive).

As for `CCCCCN(CCCCC)C(=O)C(CCC(=O)O)NC(=O)c1ccc(Cl)c(Cl)c1` (configuration not stated), the “activity, negative = inhibition” value was -1.99% (inactive).

As to `CC(=O)OCC1=C(C(=O)O)N2C(=O)[C@@H](NC(=O)Cc3cccs3)[C@H]2SC1`, the “activity, negative = inhibition” value is -21% (inactive).
